The supplement of paper PMC12024424
Structures can show the parent of a compound that is named as a salt.

Tests used:
[1] = system: Staphylococcus aureus Sa2 (MRSA, cystic fibrosis isolate); experiment: growth reduction vs untreated control (OD550); higher = stronger antibacterial activity; details: 0.1 mM; 24 h
Method: (§1)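 Single-dose screen of the MedChem Express Drug Repurposing Library (0.1 mM, 1% DMSO) against planktonic MRSA S. aureus Sa2 (CF isolate) in TSB in 96-well plates, 37 °C aerobic, 24 h. Assays were run in triplicate and repeated twice.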

[2] = system: Staphylococcus aureus Sa2 (MRSA, cystic fibrosis isolate); experiment: growth reduction vs untreated control (viable cell count); higher = stronger antibacterial activity; extreme values may be limits of the assay; details: 0.1 mM; 24 h
Method: as §1

SMILES	growth reduction [1] [%]	growth reduction [2] [%]
OCCN1CCN(CC/C=C2/c3ccccc3Sc3ccc(Cl)cc32)CC1 [Zuclopenthixol]	100	100
C=CC(=O)Nc1cc(Nc2nccc(-c3cn(C4CC4)c4ccccc34)n2)c(OC)cc1N(C)CCN(C)C [Almonertinib (hydrochloride)]	100	100
CCC[C@H](Oc1cc(C)c(-n2cc(C(F)(F)F)cn2)c(C)c1)c1ccc(C(=O)NCCC(=O)O)cc1	100	100
CC(C)Nc1nc2cc(Cl)c(Cl)cc2n1[C@H]1O[C@@H](CO)[C@H](O)[C@@H]1O [Maribavir]	92.7	94
Clc1ccc(C(Cn2ccnc2)OCc2c(Cl)cccc2Cl)c(Cl)c1 (centres undefined) [Isoconazole (nitrate)]	100	100
CN1CC[C@@H](NC(=O)Nc2ccc(C#N)cc2)C[C@@H]1c1nc2ccccc2[nH]1 [Glasdegib]	100	98
C=C[C@@H]1C[C@]1(NC(=O)[C@@H]1C[C@@H]2CN1C(=O)[C@H](C(C)(C)C)NC(=O)O[C@@H]1C[C@H]1CCCCCc1nc3ccc(OC)cc3nc1O2)C(=O)NS(=O)(=O)C1CC1 [Grazoprevir potassium salt]	97.2	100
COc1cc2c(Oc3ccc(NC(=O)C4(C(=O)Nc5ccc(F)cc5)CC4)cc3F)ccnc2cc1OCCCN1CCOCC1 [Foretinib]	94.8	99
COc1cc(C(=O)O)ccc1NC(=O)[C@@H]1N[C@@H](CC(C)(C)C)[C@](C#N)(c2ccc(Cl)cc2F)[C@H]1c1cccc(Cl)c1F [Idasanutlin]	100	100
COc1cc(NC(C)CCCN)c2ncccc2c1 (centres undefined) [Primaquine (Diphosphate)]	91.2	94
CC(/C=C/C=C(\C)C(=O)O)=C\C=C\C=C(C)\C=C\C=C(/C)C(=O)O [Transcrocetin meglumine salt]	100	92
Cn1cc(-c2ccncc2)c(-c2ccc(OCc3ccc4ccccc4n3)cc2)n1 [Mardepodect (hydrochloride)]	100	97
CC(=O)Oc1ccccc1C(=O)Nc1ncc([N+](=O)[O-])s1 [Nitazoxanide]	99.5	100
Cc1ccc2c(=O)c3cccc(CC(=O)O)c3oc2c1C [Vadimezan]	100	100
O=c1[nH]cnc2c1cnn2[C@@H]1O[C@H](CO)[C@@H](O)[C@H]1O [Allopurinol riboside]	99.9	100
CC(O)c1cc(C(=O)N[C@@H](C)Cn2ccc(-c3ccc(C#N)c(Cl)c3)n2)n[nH]1 (some centres undefined) [Darolutamide]	100	100
O=C(Nc1ccccc1)c1ccccc1O [Salicylanilide]	91.4	93
Cc1ccc(Sc2ccccc2N2CCNCC2)c(C)c1 [Vortioxetine (hydrobromide)]	100	100
Cc1cc2c(F)c(Oc3ncnn4cc(OC[C@@H](C)OC(=O)[C@H](C)N)c(C)c34)ccc2[nH]1 [Brivanib (alaninate)]	100	100
O=C1[C@H](CC[C@H](O)c2ccc(F)cc2)[C@@H](c2ccc(O)cc2)N1c1ccc(F)cc1 [Ezetimibe]	91.7	91
CCOC(=O)Nc1ccc(NCc2ccc(F)cc2)nc1N [Flupirtine (Maleate)]	100	96
Cn1cnc([N+](=O)[O-])c1C[N+](C)(C)C/C=C/C(=O)Nc1cc2c(Nc3ccc(Cl)c(Br)c3)ncnc2cn1 [Tarloxotinib (bromide)]	99.6	100
COC(=O)/C=C/C(=O)OCCN1C(=O)CCC1=O [Diroximel fumarate]	100	100
CCN(CC)CCNC(=O)c1c(C)[nH]c(/C=C2\C(=O)Nc3ccc(-c4csc(-c5ccccc5)n4)cc32)c1C [Amcasertib]	100	100
O=C1NCCN1CCN1CCC(c2cn(-c3ccc(F)cc3)c3ccc(Cl)cc23)CC1 [Sertindole]	93.6	97
CC[C@H]1[C@@H](O)[C@@H]2[C@H](CC[C@]3(C)[C@@H]([C@H](C)CCC(=O)O)CC[C@@H]23)[C@@]2(C)CC[C@@H](O)C[C@@H]12 [Obeticholic acid]	94.4	98
CNC(=O)c1ccc(Nc2ncc(C(F)(F)F)c(NCc3nccnc3N(C)S(C)(=O)=O)n2)cc1 [Defactinib]	96.2	95
